Compound activity from PubChem BioAssay.
Hits are enriched below; roughly 8.9% of the tested compounds scored in any of these assays.
SW480 rereplic: inducers of DNA re-replication in SW480 colon cancer cells; Potency, µM (top dose mostly 46.1 µM), for inactives: top-dose re-replication activation, hits mostly activators; SW480 DNA re-replication, Hoechst DNA content imaging, 48 h; AID 624297; hit rate 1.8% among 340,000; note: potency is the fitted concentration of half-maximal effect; % of control where 0% means no effect; nearly all actives have a fitted effect of over 55% in size
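DNA re-replication was detected as more nuclei of elevated Hoechst intensity after 48 hr exposure to compound (23 nL pinned per well of 250 cells).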
DRD3 agonist: D3 dopamine receptor (human) agonism; max activation, %; D3R DiscoveRx beta-arrestin cells, luminescence, 90 min; P35462; hit rate 0.58% among 410,000; in the data active = max activation above about 30%; note: 0% is about no effect
Target sequence (P35462 whole entry, looked up): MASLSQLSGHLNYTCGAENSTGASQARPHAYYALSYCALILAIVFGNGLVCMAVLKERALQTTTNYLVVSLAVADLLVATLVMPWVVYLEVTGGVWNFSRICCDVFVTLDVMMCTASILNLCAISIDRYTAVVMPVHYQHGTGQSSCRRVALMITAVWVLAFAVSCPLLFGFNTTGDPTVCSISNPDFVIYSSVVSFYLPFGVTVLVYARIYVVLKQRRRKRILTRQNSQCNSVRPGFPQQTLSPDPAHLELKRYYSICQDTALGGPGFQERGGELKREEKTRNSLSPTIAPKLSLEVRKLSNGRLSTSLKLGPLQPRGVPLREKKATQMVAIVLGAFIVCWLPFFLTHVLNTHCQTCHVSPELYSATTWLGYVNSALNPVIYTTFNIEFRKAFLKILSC
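Agonist mode: compounds and dopamine controls were applied to plated cells for 90 min at 37 degrees C after an overnight attachment at 1500 cells/well. Luminescent read-out followed 30 - 60 minutes at room temperature with DiscoveRx detection reagent.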
KB-3-1 cytotox: KB-3-1 parental cell cytotoxicity; KB-3-1 viability, CellTiter-Glo ATP luminescence, 72 h; Potency, µM (doses to about 46.1 µM), actives largely listed as cytotoxic; hit rate 1.4% among 400,000; AID 1347075; note: potency is the fitted concentration of half-maximal effect; % is set by controls: 0 for no effect and ±100 for the full control effect; nearly all actives have a fitted effect of over 60% in size
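Cells are dispensed, compounds pinned in, plates held at 37 °C for 72 h, then CellTiter-Glo is added and luminescence read after 10 minutes. Cell line: parental KB-3-1 in phenol-red-free DMEM, 10% FBS.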
KB-V1 MDR tox: KB-V1 MDR subline cytotoxicity; KB-V1 MDR cells viability, CellTiter-Glo, 72 h; hit rate 3.4% among 400,000; Potency, µM (titrated, usually from 46.1 µM), hits mostly cytotoxic; note: potency is the fitted concentration of half-maximal effect; % is set by controls: 0 for no effect and ±100 for the full control effect; nearly all actives have a fitted effect of over 60% in size
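KB-V1, DMEM (no phenol red) + 10% FBS; cpd pin-transferred, titration series; 72 h, 37 degrees C; CellTiter-Glo, luminescence. Data normalized, curve-fit.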
D3 antag: blocks the human D3 dopamine receptor; P35462; D3R cells, DiscoveRx beta-arrestin luminescence, antagonist mode; stronger effect = lower value; max response, negative = inhibition, %; hit rate 2.5% among 360,000; in the data active = max response below about -50%; inconclusive = no clear call, values can overlap the other calls; note: % is set by controls: 0 for no effect and ±100 for the full control effect
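Cells expressing the human receptor were seeded at 1500 cells/well, incubated overnight at 37 degrees C in 5% CO2, then exposed to library compounds with dopamine controls for 90 minutes at 37 degrees C before luminescent detection.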
MCF10A rerep: DNA re-replication induction in MCF 10a cells | MCF 10A DNA re-replication, Hoechst nuclear intensity, 48 h | Potency, µM (titrated, usually from 46.1 µM), for inactives: at the top dose activity, positive = re-replication, most hits filed as activators | hit rate 2.9% among 350,000; note: potency is the fitted concentration of half-maximal effect; % of control where 0% means no effect; nearly all actives have a fitted effect of over 50% in size
Active calls of the source: *; i = inactive; u = inconclusive; x = no result shown; ! = a repeat was not active; [ ] = remark or other dose. Unless noted, calls come from the whole dose curve; as a rule, active = well fitted curve in the direction sought with a large enough effect; inconclusive = small, poorly fitted or top-dose-only effect, or another doubt; inactive = no such curve, though single readings can be large; an effect the other way counts as inactive or inconclusive.

SMILES	SW480 rereplic	DRD3 agonist	KB-3-1 cytotox	KB-V1 MDR tox	D3 antag	MCF10A rerep
COc1ccc2nc3ccccc3nc2c1N	13.2%	6.5	i	u	-6.4	u
COc1cccc(CN(C)C(=O)CN2C(=O)NC3(CCCc4ccccc43)C2=O)c1 (centres undefined)	-3.5%	0.3	i	20.6µM*	-5.5	-3.4%
C/C(=N\NC(N)=O)c1cc(Cl)cc(Cl)c1O	u	-26.3	i	i	-81.8*	1.8%
CCC(=O)Nc1nn(C)c2nc3c(C)cccc3cc12	20.6µM*	-5.3	i	i	12.0	6.51µM*
N#C/C(=C\c1cn(CC(=O)O)c2ccccc12)C(=O)NCc1ccccc1	-5.9%	2.5	i	u	-6.8	1.6%
COc1cccc(N2CCN(S(=O)(=O)c3cn(C)c(C)n3)CC2)c1	x	-5.9	i	u	x	x
COc1ccc(-c2cc(-c3cc(C)ccc3O)[nH]n2)cc1	u	0.5	u	u	1.6	18.4µM*
COc1ccc(CCNC(=O)CCn2c(=O)c3cccn3c3ccc(F)cc32)cc1OC	x	-16.0	x	x	x	x
CCN(c1ccc(C)c(C)c1)S(=O)(=O)c1ccc2c(c1)CCN2C(=O)CCC(=O)O	u	-8.1	i	i	-2.8	20.6µM*
OCCNc1nc(N2CCN(c3ccccc3)CC2)nc2ccccc12	1.0%	-13.8	i	i	-10.7	7.31µM*
CCN(Cc1ccccc1)Cc1cc(OC)cc(OC)c1	u	-50.8	i	u	-55.8*	25.6%
CSc1cccc(NC(=O)/C=C/c2ccc(Cl)cc2)c1	-0.4%	-58.9	u	14.6µM*	u	16.1%
Cc1cc(Br)c(OCC(=O)NN)c2c1CCC2	31.3%	5.0	i	u	27.3	14.6µM*
CCN(CC)CCNC(=O)c1ccc(NC(=O)c2ccccc2-c2ccc(C(F)(F)F)cc2)cc1	u	-22.1	i	i	-27.7	20.6µM*
Cc1ccc(C)c(N2C(=N)S/C(=C\c3ccc(-c4ccccc4C(=O)O)o3)C2=O)c1	-18.5%	-22.4	i	i	u	18.4µM*
O=C(Nc1cccc([N+](=O)[O-])c1)c1ccc2c(c1)OCCO2	-115.3%	-9.4	u	20.6µM*	-19.4	6.9%
CNCCCC1c2ccccc2C=Cc2ccccc21	u	-87.0	i	u	-99.2*	u
O=C(Nc1ccc([N+](=O)[O-])cc1Cl)c1cc(Cl)ccc1O	3.16µM*!	5.0	1.16µM*	1.03µM*	35.1	u
COc1ccc(OC)c(NC(=O)CS(=O)(=O)Cc2ccccc2)c1	2.0%	-13.2	i	i	-0.7	1.0%
COc1ccc2oc(-c3ccc(C)c(NC(=O)c4ccc(N5CCCCC5)c([N+](=O)[O-])c4)c3)nc2c1	x	1.4	i	i	x	x
CN(C)CCNC(=O)c1coc(=O)c(Br)c1	2.4%	2.2	i	i	-4.8	21.6%
CCC(=O)N1Cc2cc(C(=O)Nc3nccs3)nc(-c3cccc(-c4ccccc4OC)c3)c2[C@@H]1CCO	x	-14.0	i	23.1µM*	-12.7	x
CCOC(=O)CN(c1ccccn1)S(=O)(=O)c1ccccc1	-0.5%	6.8	i	i	17.2	-0.6%
COc1ccc(NC(=O)c2ccc3[nH]c(C)cc(=O)c3c2)cc1	x	-7.6	i	u	x	x
O=C(C1CCCN(c2ncnc3c2nc2n3CCCCC2)C1)N1CCN(c2cccc(Cl)c2)CC1 (centres undefined)	-32.9%	-9.8	u	23.1µM*	63.0	u
CCOC(=O)c1c(C)c(C(=O)NCc2ccco2)c(C)n1Cc1ccccc1	-0.3%	-0.3	i	4.11µM*	26.7	-0.3%
COc1ccc(CCn2c(=N)c(C(=O)NC3CCCCC3)cc3c(=O)n4ccccc4nc32)cc1	u	0.1	u	u	11.0	u
